# PubChem BioAssay (Tox21)
# Several values for one entry are separate records, joined by “and”; a condition that tells them apart may be missing. Identical values can stand only once. Inconclusive results are not listed. Entries that show only a call come without a potency. Some compounds were tested as several samples or in several runs, with calls that do not always agree. Activity calls are given as the source filed them. Unless noted, calls follow the shape of the dose curve; as a rule, active = well fitted curve in the direction sought with a large enough effect in the repeat runs; inconclusive = weak or mixed curves; inactive = no such curve, though single readings can be large; an effect the other way counts as inactive or inconclusive.
# Assays:
# [1] = molecular target: Thyrotropin-releasing hormone receptor (Homo sapiens) (UniProt P34981); assay: qHTS assay to identify small molecule agonists of the thyrotropin-releasing hormone receptor (TRHR) signaling pathway (AID 1346891; calls by dose curve;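 also: HEK293 cells expressing TRHR with calcium dye readout; series mostly up to about 58 µM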)
# Summary of the method: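 Compounds were tested as agonists at 15 concentrations, in triplicate, on TRHR-Hek293 cells; calcium-sensitive dye fluorescence was recorded for 3 min following addition.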
# [2] = Human pregnane X receptor (PXR) small molecule agonists, qHTS cell viability counter screen (AID 1346977); also: nearly all actives have a fitted effect of over 50% in size; also: potency is read from the fitted curve at half-maximal effect
# Summary of the method: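 Viability counter screen: CellTiter-Fluor signal in PXR-Luc HepG2 cells, 24hr compound exposure, 37C, 5% CO2.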
# [3] = Caspase-3/7 induction in HepG2 cells by small molecules, qHTS assay (AID 1346978); also: nearly all actives have a fitted effect of over 15% in size; also: potency is read from the fitted curve at half-maximal effect
# Summary of the method: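 Wild-type HepG2 cells, 2,000/well, settled 5 hr at 37 C and 5% CO2, then compound-treated for 17 hr; caspase-3/7 activity read by luminescent Caspase-Glo 3/7 after 30 min at room temperature.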
# [4] = Caspase-3/7 induction in CHO-K1 cells by small molecules, qHTS cell viability counter screen (AID 1346979); also: nearly all actives have a fitted effect of over 35% in size; also: potency is read from the fitted curve at half-maximal effect
# Summary of the method: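 Viability readout by fluorescence (CellTiter-Fluor) on wild-type CHO-K1 cells exposed for 16hr at 37C and 5% CO2 to compounds delivered in DMSO; reagent incubated 1hr before reading.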
# [5] = Caspase-3/7 induction in CHO-K1 cells by small molecules, qHTS assay (AID 1346980); also: nearly all actives have a fitted effect of over 15% in size
# Summary of the method: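 Wild-type CHO-K1 cells exposed to compounds for 17hr at 37 C, 5% CO2. Caspase-3/7 activity then measured by Caspase-Glo 3/7 luminescence after 30min at room temperature.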
# [6] = Caspase-3/7 induction in HepG2 cells by small molecules, qHTS cell viability counter screen (AID 1346981); also: nearly all actives have a fitted effect of over 30% in size; also: potency is read from the fitted curve at half-maximal effect
# Summary of the method: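 Wild-type HepG2 cells (2,000/well) were allowed to settle for 5 hr at 37 C, 5% CO2, then dosed with compounds in DMSO by pin transfer. After 16 hr at 37 C, CellTiter-Fluor was added and fluorescence read 1 hr later.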
# [7] = molecular target: Nuclear receptor subfamily 1 group I member 2 (Homo sapiens) (UniProt O75469); assay: Human pregnane X receptor (PXR) small molecule agonists, qHTS assay (AID 1346982); also: nearly all actives have a fitted effect of over 35% in size; also: potency is read from the fitted curve at half-maximal effect
# Summary of the method: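 PXR-Luc HepG2 cells (CYP3A4 promoter-driven luciferase) were seeded in medium with 5% charcoal-stripped FBS, left 5 hr at 37 C, then exposed to compounds in DMSO for 24 hr. Luminescence was read after ONE-Glo addition.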
# [8] = molecular target: Nuclear receptor subfamily 1 group I member 2 (Rattus norvegicus) (UniProt Q9R1A7); assay: Rat pregnane X receptor (rPXR) activation by small molecules, qHTS assay (AID 1346983); details: rPXR luciferase reporter cells, One-Glo luminescence, 24 h; stronger effect = higher value; also: nearly all actives have a fitted effect of over 20% in size
# Summary of the method: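 Cell-based rPXR activation assay: rPXR cells, 2,000 per well, rested 5hr at 37 C, then exposed to compounds in DMSO for 24 hr at 37 C. Luciferase activity read by One-Glo luminescence after 30 min at room temperature.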
# [9] = molecular target: Nuclear receptor subfamily 1 group I member 2 (Homo sapiens) (UniProt O75469); assay: CYP3A4 induction through human pregnane X receptor (PXR) by small molecules, qHTS assay (AID 1346984); also: nearly all actives have a fitted effect of over 40% in size
# Summary of the method: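 DPX-2 cells (HepG2 co-transfected with PXR and CYP3A4 promoter-luciferase) treated with compounds 24 h at 37C; luciferin-IPA CYP3A4 substrate 3uM final added for 3 h, then One-Glo; luminescence read. qHTS format.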
# [10] = molecular target: Nuclear receptor subfamily 1 group I member 2 (Homo sapiens) (UniProt O75469); assay: Human pregnane X receptor (PXR) activation by small molecules, qHTS assay (AID 1346985); also: nearly all actives have a fitted effect of over 40% in size
# Summary of the method: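 DPX-2 cells (HepG2 co-transfected with a PXR response element and a CYP3A4-promoter luciferase construct) were seeded at 2,000 per well, rested 5 hr at 37C, then exposed to DMSO-dissolved compounds for 24 hr. Activation was read as luciferase luminescence.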
# Sequence of Thyrotropin-releasing hormone receptor (Homo sapiens) (P34981 whole entry, looked up): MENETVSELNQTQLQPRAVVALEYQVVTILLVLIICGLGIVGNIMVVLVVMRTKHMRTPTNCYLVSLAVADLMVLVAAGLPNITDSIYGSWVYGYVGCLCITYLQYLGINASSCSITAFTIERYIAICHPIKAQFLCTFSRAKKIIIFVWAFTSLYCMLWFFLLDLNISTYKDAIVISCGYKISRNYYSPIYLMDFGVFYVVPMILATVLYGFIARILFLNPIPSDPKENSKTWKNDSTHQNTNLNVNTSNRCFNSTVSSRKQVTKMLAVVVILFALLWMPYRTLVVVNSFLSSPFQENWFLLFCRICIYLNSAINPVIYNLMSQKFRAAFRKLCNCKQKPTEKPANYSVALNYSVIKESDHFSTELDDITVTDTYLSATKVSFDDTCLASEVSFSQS
# Sequence of Nuclear receptor subfamily 1 group I member 2 (Rattus norvegicus) (Q9R1A7 whole entry, looked up): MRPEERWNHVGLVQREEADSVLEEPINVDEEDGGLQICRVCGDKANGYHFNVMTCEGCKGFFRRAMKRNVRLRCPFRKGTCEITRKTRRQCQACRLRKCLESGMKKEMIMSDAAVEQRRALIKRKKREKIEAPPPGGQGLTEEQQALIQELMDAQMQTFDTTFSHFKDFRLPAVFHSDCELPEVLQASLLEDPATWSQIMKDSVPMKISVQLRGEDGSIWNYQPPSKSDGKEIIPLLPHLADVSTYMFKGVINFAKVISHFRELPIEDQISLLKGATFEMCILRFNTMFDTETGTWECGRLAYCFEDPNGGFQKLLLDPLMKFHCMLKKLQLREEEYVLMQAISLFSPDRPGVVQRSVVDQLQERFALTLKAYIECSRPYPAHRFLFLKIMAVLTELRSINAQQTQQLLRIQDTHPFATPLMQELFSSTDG
# Sequence of Nuclear receptor subfamily 1 group I member 2 (Homo sapiens) (O75469 whole entry, looked up): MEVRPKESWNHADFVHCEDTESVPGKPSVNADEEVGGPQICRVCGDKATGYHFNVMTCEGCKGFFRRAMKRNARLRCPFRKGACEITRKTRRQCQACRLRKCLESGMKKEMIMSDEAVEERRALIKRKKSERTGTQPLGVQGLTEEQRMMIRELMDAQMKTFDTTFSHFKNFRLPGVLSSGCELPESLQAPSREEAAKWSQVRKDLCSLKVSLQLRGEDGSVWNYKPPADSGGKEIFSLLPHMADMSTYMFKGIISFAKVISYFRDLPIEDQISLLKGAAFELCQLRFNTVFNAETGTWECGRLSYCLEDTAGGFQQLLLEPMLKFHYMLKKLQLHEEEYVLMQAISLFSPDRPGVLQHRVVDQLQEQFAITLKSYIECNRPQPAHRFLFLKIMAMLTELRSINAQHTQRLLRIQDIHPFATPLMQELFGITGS
SMILES,Potency [1],Potency [2],Potency [3],Potency [4],Potency [5],Potency [6],Potency [7],max activation [8],outcome [9],outcome [10]
c1ccc(N=Nc2ccccc2)cc1,inactive,inactive,inactive,inactive,inactive,inactive,inactive,,,
Cc1ccc2c(c1N)C(=O)c1ccccc1C2=O,inactive,19.1 µM (active) and 27.3 µM (active),inactive,48 µM (active) and 54.5 µM (active),inactive,30.3 µM (active) and 48.6 µM (active),4.28 µM (active) and 1.93 µM (active),,,
Cc1cc(C)cc(C)c1,inactive,inactive,inactive,inactive,inactive,inactive,inactive,,,
C=C(C)[C@H]1Cc2c(ccc3c2O[C@@H]2COc4cc(OC)c(OC)cc4[C@@H]2C3=O)O1,inactive,112 nM (active) and 2.17 µM (active) and 298 nM (active),inactive,175 nM (active) and 770 nM (active) and 7.5 µM (active),inactive,39.1 µM (active) and 30.6 µM (active) and 5.31 µM (active),inactive,,,
COC(=O)c1sccc1S(=O)(=O)NC(=O)Nc1nc(C)nc(OC)n1,inactive,inactive,inactive,inactive,inactive,inactive,inactive,,,
ClC1C(Cl)C(Cl)C(Cl)C(Cl)C1Cl (stereo not given),inactive,inactive,inactive,inactive,inactive,inactive,,,,
Nn1cnnc1,inactive,inactive,inactive,inactive,inactive,inactive,inactive,,,
COP(=S)(OC)Oc1ccc([N+](=O)[O-])cc1,inactive,inactive,inactive,68.7 µM (active) and inactive,inactive,inactive,inactive,,,
O=C(O)C(F)(F)C(F)(F)C(F)(F)C(F)(F)C(F)(F)C(F)(F)C(F)(F)F,inactive,inactive,inactive,inactive,inactive,inactive,inactive,,,
c1ccc(-c2cccc(-c3ccccc3)c2)cc1,inactive,inactive,inactive,inactive,inactive,inactive,61.8 µM (active) and 27.3 µM (active),,,
CCCCN(CC)c1c([N+](=O)[O-])cc(C(F)(F)F)cc1[N+](=O)[O-],inactive,inactive,inactive,inactive,inactive,inactive,27.7 µM (active) and 7.7 µM (active),,,
O=[N+]([O-])c1cccc2ccccc12,inactive,inactive,inactive,inactive,inactive,inactive,inactive,,,
CCCCCCOC(=O)c1ccccc1C(=O)OCCCCCC,inactive,inactive,inactive,inactive,inactive,inactive,55.6 µM (active) and inactive,,,
CCCCC(CC)COC(=O)Cl (stereo not given),inactive,inactive,inactive,inactive,inactive,inactive,inactive,,,
O=[N+]([O-])c1ccc(O)c([N+](=O)[O-])c1,inactive,24.4 µM (active) and 54.5 µM (active),inactive,48.8 µM (active) and 54.5 µM (active),inactive,54.7 µM (active) and 61.1 µM (active),inactive,,,
CCOc1cc(C=O)ccc1O,inactive,inactive,inactive,inactive,inactive,inactive,inactive,,,
NC(=S)Nc1ccccc1,inactive,inactive,inactive,inactive,inactive,inactive,inactive,,,
O=P(Oc1ccccc1)(Oc1ccccc1)Oc1ccccc1,inactive,inactive,inactive,68.2 µM (active),inactive,inactive,30.5 µM (active) and 27.3 µM (active),,,
CCN(N=O)C(N)=O,inactive,inactive,inactive,inactive,inactive,inactive,inactive,,,
CNC(=O)Oc1cccc2c1OC(C)(C)O2,inactive,inactive,inactive,inactive,inactive,inactive,inactive,,,
S=C1NCCN1,inactive,inactive,inactive,inactive,inactive,inactive,,,,
Cc1cc(Cl)ccc1OCCCC(=O)O,inactive,inactive,inactive,inactive,inactive,inactive,inactive,,,
C=CCN(CC=C)C(=O)C(Cl)Cl,inactive,inactive,inactive,inactive,inactive,inactive,inactive,,,
Nc1ccc(Cl)c(Cl)c1,inactive,inactive,inactive,inactive,inactive,inactive,inactive,,,
Clc1nc(Cl)nc(Cl)n1,inactive,inactive,inactive,inactive,inactive,inactive,inactive,,,

SMILES,Potency [1],Potency [2],Potency [3],Potency [4],Potency [5],Potency [6],Potency [7],max activation [8],outcome [9],outcome [10]
CCOP(=S)(OCC)O/N=C(\C#N)c1ccccc1,inactive,inactive,inactive,inactive,inactive,inactive,30.6 µM (active),,,
Nc1cccnc1,inactive,inactive,inactive,inactive,inactive,inactive,inactive,,,
CC(C)C(=O)OCC(C)(C)C(OC(=O)C(C)C)C(C)C (stereo not given),inactive,inactive,inactive,inactive,inactive,inactive,inactive,,,
O=[N+]([O-])c1c(Cl)c(Cl)c(Cl)c(Cl)c1Cl,inactive,inactive,inactive,inactive,inactive,inactive,inactive,,,
CCN(CC)C(=O)SCc1ccc(Cl)cc1,inactive,inactive,inactive,inactive,inactive,inactive,56.1 µM (active),,,
Nc1ccc(-c2ccccc2)cc1,inactive,inactive,inactive,56 µM (active) and inactive,inactive,inactive,28.1 µM (active) and 30.6 µM (active),,,
COc1ccc(C=O)cc1,inactive,inactive,inactive,inactive,inactive,inactive,inactive,,,
Cc1ccc(OP(=O)(Oc2ccc(C)cc2)Oc2ccc(C)cc2)cc1,inactive,inactive,967 nM (active) and inactive,27.3 µM (active) and inactive,inactive,inactive,5.44 µM (active) and 13.7 µM (active),,,
CCCCC(CC)COC(=O)c1ccc(C(=O)OCC(CC)CCCC)c(C(=O)OCC(CC)CCCC)c1 (stereo not given),inactive,inactive,inactive,inactive,inactive,inactive,inactive,,,
Nc1ccncc1,inactive,inactive,inactive,inactive,inactive,inactive,inactive,,,
CC(C)(OOC(C)(C)c1ccccc1)c1ccccc1,inactive,inactive,inactive,inactive,inactive,inactive,inactive,,,
CC(C)N(C(=O)SCC(Cl)=C(Cl)Cl)C(C)C,inactive,inactive,inactive,inactive,inactive,inactive,inactive,,,
C=CC(=O)OCCO,inactive,inactive,inactive,55.3 µM (active),inactive,inactive,inactive,,,
NCc1cccnc1,inactive,inactive,inactive,inactive,inactive,inactive,inactive,-2.22% (inactive),inactive,inactive
CCC(C)(C)c1ccc(O)cc1,inactive,inactive,,,inactive,inactive,inactive,-0.805% (inactive),inactive,inactive
Nc1ccc(Cl)cc1N,inactive,inactive,22.6 µM (active) and 8.89 µM (active),,inactive,7.92 µM (active),31.9 µM (active) and 4.33 µM (active),,,
CCC(CC)Nc1c([N+](=O)[O-])cc(C)c(C)c1[N+](=O)[O-],inactive,,inactive,inactive,inactive,inactive,61.9 µM (active) and inactive,,,
OCC(O)CO,inactive,inactive,inactive,inactive,inactive,inactive,inactive,,inactive,inactive
CCOc1cc(Oc2ccc(C(F)(F)F)cc2Cl)ccc1[N+](=O)[O-],inactive,inactive,inactive,,inactive,inactive,27.6 µM (active) and 17.2 µM (active),,,
COP(=O)(OC)OC,inactive,44.7 µM (active) and inactive,inactive,30.9 µM (active) and inactive,inactive,inactive,61.6 µM (active) and inactive,,,
CN(C)c1ccc(C(=O)c2ccc(N(C)C)cc2)cc1,inactive,54.5 µM (active),,24.3 µM (active),inactive,48.6 µM (active),48.1 µM (active) and 17.2 µM (active),,,
CCCCCCCCCCCOC(=O)c1ccccc1C(=O)OCCCCCCCCCCC,inactive,,inactive,inactive,inactive,inactive,inactive,,,
C1=Cc2cccc3cccc1c23,inactive,,inactive,inactive,inactive,inactive,inactive,,,
O=Cc1ccco1,inactive,inactive,inactive,inactive,inactive,inactive,inactive,-0.979% (inactive),inactive,inactive
CCC(C)(c1ccc(O)cc1)c1ccc(O)cc1,inactive,,inactive,61.1 µM (active),inactive,inactive,12.2 µM (active) and 5.45 µM (active),,,
